{"source": "PubChem BioAssay (EPA / NIEHS)", "note": "Calls of active or inactive are those of the source. The calls were made as follows: active = hit-call score of the fitted dose curve at least 0.9, where 1 is the maximum; inactive = score below 0.9.", "data": [{"test": "APR_HepG2_MitoticArrest_1hr: Apredica 1-hour HepG2 Assay for Mitotic Arrest (AID 2282672)", "settings": "high-content imaging, actives raise or lower the signal", "description": "APR_HepG2_1hr is a cell-based, multiplexed-readout assay that uses HepG2, a human liver cell line, with measurements taken at 1 hour after chemical dosing in a 384-well plate.APR_HepG2_MitoticArrest_1hr is one of 10 assay component(s) measured or calculated from the APR_HepG2_1hr assay. It is designed to make measurements of cell phenotype, a form of morphology reporter, as detected with fluorescence intensity signals by HCS Fluorescent Imaging technology.Data from the assay component APR_HepG2_MitoticArrest_1hr was analyzed into 1 assay endpoint. This assay endpoint, APR_HepG2_MitoticArrest_1hr, was analyzed with bidirectional fitting relative to DMSO as the negative control and baseline of activity. Using a type of morphology reporter, measures of protein for gain or loss-of-signal activity can be used to understand the signaling at the pathway-level as they relate to the gene . Furthermore, this assay endpoint can be referred to as a primary readout, because this assay has produced multiple assay endpoints where this one serves a signaling function. To generalize the intended target to other relatable targets, this assay endpoint is annotated to the cell cycle intended target family, where the subfamily is arrest.\nCells were treated with dimethyl sulfoxide (DMSO) as a solvent control at a final concentration of 0.5% v/v or with compounds in DMSO with a resulting final DMSO concentration of 0.5% v/v. Compound treatment was done at concentrations of 0.39, 0.78, 1.56, 3.12, 6.24, 12.5, 25, 50, 100, and 200 uM in duplicate on each plate. Cells were treated with compounds for 1, 24, or 72 hr. Carbonyl […] m-chloro-phenylhydrazone (CCCP) and taxol were used as positive controls for mitochondrial function and cytoskeletal stability, respectively; DMSO served as the negative control for this experiment. Cells were fixed by the direct addition of 50 uL formaldehyde in Hank's Balanced Salt Solution (HBSS) to a final concentration of 3.7%. After incubation in the fixation medium for 30 min at room temperature (293-298 K), cells were rinsed twice with HBSS and treated with cell permeabilization buffer (16 uL of 0.5% Triton X-100) for 10 min at room temperature (293-298 K) before labeling. For mitochondrial membrane potential and mitochondrial measurements, pre-fixed cells were incubated with 50 uL of MitoTracker Red CMXRos (Invitrogen) at a concentration of 250 nM for 30 min before fixation. In the remaining cases, post-fixed cells were labeled by incubation with a multiplexed mixture of primary antibodies in HBSS for 60 min at room temperature (293-298 K) to detect immunoreactivity of c-Jun (1:500), phospho-histone H3 (1:100), phospho-histone H2A.x (1:200), p53 (1:400), alpha-tubulin (1:200) and Hoechst 33342 (2 ug/mL). Cells were labeled for multiplexed imaging on two separate plates: a) Hoechst 33342, MitoTracker Red, phospho-histone H3, and alpha-tubulin, and b) Hoechst 33342, phospho-histone H2A.x, and c-Jun. A final rinse with HBSS (50 uL) was performed before analysis. The primary and secondary antibodies for the proteins were phospho-histone H3 (rabbit anti-phospho-histone H3 and FITC-donkey anti-rabbit IgG), phospho-histone H2A.x (mouse anti-phospho-histone H2A.x and FITC-donkey anti-mouse IgG), c-Jun (rabbit anti-phospho-c-Jun and Cy3-donkey anti-rabbit IgG), p53 (sheep anti-p53 and Cy5-donkey anti-sheep IgG), alpha-tubulin (mouse anti-alpha-tubulin and Cy5-donkey anti-mouse IgG). These antibodies are available as the CellCiphr HepG2 assay kit (Millipore).Digital images of each well were captured using a Cellomics ArrayScan VTI (Thermo Scientific Cellomics) (0.8 NA objective, 0.63x optical coupler, and XF-93 filter set) at 20x magnification. The images were acquired using the autofocus feature of the ArrayScan instrument, which entails the following steps. First, the camera focuses on channel 1 (Hoechst 33342), where nuclei are identified. Second, a Z offset of 1 um is used for capturing mitochondria (MitoTracker Red). […]", "values": [{"smiles": "CCCCC(O)(Cn1cncn1)c1ccc(Cl)cc1Cl", "note": "(stereo not given)", "outcome": "inactive"}, {"smiles": "CSC(=O)c1c(C(F)F)nc(C(F)(F)F)c(C(=O)SC)c1CC(C)C", "outcome": "inactive"}, {"smiles": "Nc1c(Cl)c(F)nc(OCC(=O)O)c1Cl", "outcome": "inactive"}, {"smiles": "N#Cc1c[nH]cc1-c1cccc2c1OC(F)(F)O2", "outcome": "inactive"}, {"smiles": "CNC(=O)N(C)c1nnc(C(C)(C)C)s1", "outcome": "inactive"}, {"smiles": "CCCCC(C#N)(Cn1cncn1)c1ccc(Cl)cc1", "note": "(stereo not given)", "outcome": "inactive"}, {"smiles": "CC1(C)CCC(=Cc2ccc(Cl)cc2)C1(O)Cn1cncn1", "note": "(stereo not given)", "outcome": "inactive"}, {"smiles": "CC(C)Nc1nc(Cl)nc(NC(C)C)n1", "outcome": "inactive"}, {"smiles": "O=C(O)c1c(Cl)ccc2cc(Cl)cnc12", "outcome": "inactive"}, {"smiles": "CC1(C)C(C=C(Cl)Cl)C1C(=O)OC(C#N)c1cccc(Oc2ccccc2)c1", "note": "(stereo not given)", "outcome": "inactive"}, {"smiles": "O=c1n(Cl)c(=O)n(Cl)c(=O)n1Cl", "outcome": "inactive"}, {"smiles": "CC(C)=CC1C(C(=O)OCc2coc(Cc3ccccc3)c2)C1(C)C", "note": "(stereo not given)", "outcome": "inactive"}, {"smiles": "CCCC(=NOCC)C1=C(O)CC(CC(C)SCC)CC1=O", "note": "(stereo not given)", "outcome": "inactive"}, {"smiles": "CCCN(CC)CC1COC2(CCC(C(C)(C)C)CC2)O1", "note": "(stereo not given)", "outcome": "inactive"}, {"smiles": "CCOc1cc(C(C)(C)C)ccc1C1COC(c2c(F)cccc2F)=N1", "note": "(stereo not given)", "outcome": "inactive"}, {"smiles": "O=C(Nc1ccccc1-c1ccc(Cl)cc1)c1cccnc1Cl", "outcome": "inactive"}, {"smiles": "CN=C=S", "outcome": "inactive"}, {"smiles": "COP(=O)(OC)O/C(C)=C/C(=O)N(C)C", "outcome": "inactive"}, {"smiles": "OC(c1ccc(Cl)cc1)(c1ccc(Cl)cc1)C(Cl)(Cl)Cl", "outcome": "inactive"}, {"smiles": "CC(C)Oc1cccc(NC(=O)c2ccccc2C(F)(F)F)c1", "outcome": "inactive"}, {"smiles": "N#CN=C1SCCN1Cc1ccc(Cl)nc1", "outcome": "inactive"}, {"smiles": "CCOc1nc(F)cc2nc(S(=O)(=O)Nc3c(Cl)cccc3Cl)nn12", "outcome": "inactive"}, {"smiles": "COCc1cnc(C2=NC(C)(C(C)C)C(=O)N2)c(C(=O)O)c1", "note": "(stereo not given)", "outcome": "inactive"}, {"smiles": "CCSC(=O)N1CCCCCC1", "outcome": "inactive"}, {"smiles": "O=C1C2CC=CCC2C(=O)N1SC(Cl)(Cl)Cl", "note": "(stereo not given)", "outcome": "inactive"}, {"smiles": "COC(=O)NC(=S)Nc1ccccc1NC(=S)NC(=O)OC", "outcome": "inactive"}, {"smiles": "COC(=O)NS(=O)(=O)c1ccc(N)cc1", "outcome": "inactive"}, {"smiles": "CC1(C)C(C(=O)OC(C#N)c2cccc(Oc3ccccc3)c2)C1(C)C", "note": "(stereo not given)", "outcome": "inactive"}, {"smiles": "Cc1c(COC(=O)[C@@H]2[C@H](/C=C(\\Cl)C(F)(F)F)C2(C)C)cccc1-c1ccccc1", "outcome": "inactive"}, {"smiles": "CC1(C)CON(Cc2ccccc2Cl)C1=O", "outcome": "inactive"}, {"smiles": "CCN(CC)C(=O)C(C)Oc1cccc2ccccc12", "note": "(stereo not given)", "outcome": "inactive"}, {"smiles": "Nc1c(Cl)c(Cl)nc(C(=O)O)c1Cl", "outcome": "inactive"}, {"smiles": "CCCCOCN(C(=O)CCl)c1c(CC)cccc1CC", "outcome": "inactive"}, {"smiles": "COCC(C)N(C(=O)CCl)c1c(C)csc1C", "note": "(stereo not given)", "outcome": "inactive"}, {"smiles": "COCC(=O)N(c1c(C)cccc1C)C(C)C(=O)OC", "note": "(stereo not given)", "outcome": "inactive"}, {"smiles": "C=C(C)CN(CC)c1c([N+](=O)[O-])cc(C(F)(F)F)cc1[N+](=O)[O-]", "outcome": "inactive"}, {"smiles": "COc1cc(Cl)c(OC)cc1Cl", "outcome": "inactive"}, {"smiles": "C=CCOC(=O)C(C)(C)OC(=O)c1cc(-n2c(=O)cc(C(F)(F)F)n(C)c2=O)ccc1Cl", "outcome": "inactive"}, {"smiles": "COC(=O)N(C(=O)N1CO[C@@]2(C(=O)OC)Cc3cc(Cl)ccc3C2=N1)c1ccc(OC(F)(F)F)cc1", "outcome": "inactive"}, {"smiles": "CCNC(=O)NC(=O)C(C#N)=NOC", "outcome": "inactive"}]}]}
